The results in this text go back to PubChem BioAssay (EPA / NIEHS).

One may read the AC50 as the concentration giving half of the maximal activity seen.

Calls of active or inactive are those of the source. How the source made its calls: active means hit-call score of the fitted dose curve at least 0.9, where 1 is the maximum; inactive means score below 0.9.

In the test the target is Bile acid receptor (Homo sapiens) (UniProt Q96RI1). Nature of the test: ATG_IR1_CIS: Attagene CIS-FACTORIAL HepG2 Assay for human Nuclear Receptor Subfamily 1 Group H Member 4 (NR1H4), IR1 submotif (AID 2282946). The following applies: IR1 reporter transcription, actives raise or lower the signal. On the procedure: ATG_CIS is a cell-based, multiplexed-readout assay that uses HepG2, a human liver cell line, with measurements taken at 24 hours after chemical dosing in a 24-well plate.ATG_IR1_CIS is one of 52 assay component(s) measured or calculated from the ATG_CIS assay. It is designed to make measurements of mRNA induction, a form of inducible reporter, as detected with fluorescence intensity signals by Reverse transcription polymerase chain reaction (RT-PCR) and Capillary electrophoresis technology.Data from the assay component ATG_IR1_CIS was analyzed into 1 assay endpoint. This assay endpoint, ATG_IR1_CIS, was analyzed with bidirectional fitting relative to DMSO as the negative control and baseline of activity. Using a type of inducible reporter, measures of mRNA for gain or loss-of-signal activity can be used to understand the reporter gene at the transcription factor-level as they relate to the gene NR1H4. Furthermore, this assay endpoint can be referred to as a primary readout, because this assay has produced multiple assay endpoints where this one serves a reporter gene function. To generalize the intended target to other relatable targets, this assay endpoint is annotated to the nuclear receptor intended target family, where the subfamily is non-steroidal.
Chain of Bile acid receptor (Homo sapiens) (Q96RI1 whole entry, looked up): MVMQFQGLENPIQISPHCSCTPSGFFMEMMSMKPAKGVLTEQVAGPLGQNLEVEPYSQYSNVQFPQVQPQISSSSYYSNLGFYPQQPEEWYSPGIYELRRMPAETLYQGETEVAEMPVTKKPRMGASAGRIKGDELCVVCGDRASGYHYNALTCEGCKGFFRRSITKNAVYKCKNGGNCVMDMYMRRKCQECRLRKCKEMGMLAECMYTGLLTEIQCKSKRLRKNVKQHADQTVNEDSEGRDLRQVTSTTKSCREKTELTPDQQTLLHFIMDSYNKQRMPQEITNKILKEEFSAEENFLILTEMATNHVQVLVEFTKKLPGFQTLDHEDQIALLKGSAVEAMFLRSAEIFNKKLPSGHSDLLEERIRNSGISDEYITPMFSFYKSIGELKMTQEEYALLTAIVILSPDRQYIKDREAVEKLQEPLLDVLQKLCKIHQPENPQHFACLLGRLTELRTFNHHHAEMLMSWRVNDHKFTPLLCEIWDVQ
Human liver HepG2 cells are transiently transfected with multiple reporter transcription units (MRTUs) in 6-well plates using FuGene 6 reagent (Roche; 3 ml FuGene/1 mg DNA). The MRTU constructs are regulated by a cis-regulating element (promoter). […] A major difference between the CIS and TRANS system is that in CIS activities of endogenous TFs are measured, whereas the TRANS assay evaluates changes in activities of exogenous, chimeric NR-Gal4 proteins. […] At the end of 24 hour incubation, total RNA was isolated using TriZol reagent (Invitrogen). The isolated RNA is then reverse-transcribed using oligo(dT) primer and Mo-MLV reverse transcriptase (Invitrogen) with DNAse I (Ambion) treatment for 30 min. The one-tenth of the produced cDNA was amplified by PCR using Taq DNA polymerase (Invitrogen) and two reporter sequence-specific primers. The PCR products were fluorescently labeled by primer extension with 6-arboxyfluorescein (6-FAM) 5'-labeled reporter sequence-specific primer (2 min at 95 C, 20 s at 68 C and 10 min at 72 C) and these products were digested with 5U of HpaI (New England Biolabs) for 2h at 37 C. The fragments were purified using Qiaquick PCR columns (Qiagen), analyzed on an ABI 3130xL genetic analyzer (Applied Biosystems) with peak positions identified by using a set of X-rhodamine (ROX)-labeled MapMarker1000 molecular weight standards (BioVentures). The raw capillary electrophoresis data was processed using Attagraph software (Attagene).
On to `CCN(CC)C(=O)SCc1ccc(Cl)cc1`, for which the molecule was called inactive.

Consider `N#Cc1c(Cl)c(Cl)c(Cl)c(C#N)c1Cl`, for which the molecule was called inactive.

For the molecule `CCS(=O)(=O)c1cccnc1S(=O)(=O)NC(=O)Nc1nc(OC)cc(OC)n1`, the molecule was classed as inactive. Take `COc1nn(CSP(=S)(OC)OC)c(=O)s1`: the molecule was classed as inactive. `CC(C)(C)C(O)/C(=C\c1ccc(Cl)cc1Cl)n1cncn1` (stereo unspecified): the call was inactive.

For `O=C(Nc1ccccc1)Nc1cnns1`, the concentration at half-maximal activity (AC50) is 50 µM (active).

As for `CCOc1nc(NC)nc(NC(=O)NS(=O)(=O)c2ccccc2C(=O)OC)n1`, the call was inactive. For `CNC(=O)Oc1cccc(N=CN(C)C)c1`, the call was inactive. `O=[N+]([O-])/N=C1\NCCN1Cc1ccc(Cl)nc1`: the outcome was inactive. Take `Oc1cc(Cl)ccc1Oc1ccc(Cl)cc1Cl`: the molecule was classed as inactive. On the same count and under the same terms, the value for `CCCN(CCC)c1c([N+](=O)[O-])cc(C(F)(F)F)cc1[N+](=O)[O-]` was “inactive”; that for `COC(=O)c1ccccc1S(=O)(=O)NC(=O)N(C)c1nc(C)nc(OC)n1` was “inactive”; that for `CCc1ccc(C(=O)NN(C(=O)c2cc(C)cc(C)c2)C(C)(C)C)cc1` was “inactive”.

In the case of `CC1(c2ccc(Oc3ccccc3)cc2)OC(=O)N(Nc2ccccc2)C1=O` (stereo unspecified), the molecule was classed as inactive.

On to `CCC(C)(C)C(=O)OC1=C(c2ccc(Cl)cc2Cl)C(=O)OC12CCCCC2`, for which the outcome was inactive.

Regarding `CNC(=O)/C=C(\C)OP(=O)(OC)OC`, the molecule was called inactive. Take `COC(=O)c1ccccc1CS(=O)(=O)NC(=O)Nc1nc(OC)cc(OC)n1`: the result was inactive. As for `Cc1[nH]c(=O)n(C(C)(C)C)c(=O)c1Cl`, the result was inactive. On to `O=S1OCC2C(CO1)C1(Cl)C(Cl)=C(Cl)C2(Cl)C1(Cl)Cl` (stereo unspecified), for which the result was inactive.

Consider `Cc1cc(C)nc(NC(=O)NS(=O)(=O)c2ccccc2C(=O)OC2COC2)n1`, for which the outcome was inactive. The same measure, in the same setting: the value for `CC(C)OC(=O)Nc1cccc(Cl)c1` was “inactive”; that for `O=C1c2ccccc2C(=O)N1SC(Cl)(Cl)Cl` was “inactive”. Regarding `COP(=S)(OC)Oc1ccc([N+](=O)[O-])cc1`, the molecule was classed as inactive. `ClC1C(Cl)C(Cl)C(Cl)C(Cl)C1Cl` (stereo unspecified): the outcome was inactive. The same measure, in the same setting: the value for `CCC(C)(NC(=O)c1cc(Cl)c(C)c(Cl)c1)C(=O)CCl` (stereo unspecified) was “inactive”; that for `CN1CSC(=S)N(C)C1` was “inactive”; that for `CC(C)N(C(=O)COc1nnc(C(F)(F)F)s1)c1ccc(F)cc1` was “inactive”.

For the molecule `COc1cc(OC)nc(NC(=O)NS(=O)(=O)c2cc(NC=O)ccc2C(=O)N(C)C)n1`, the molecule was classed as inactive. As to `COC(=O)c1ccccc1S(=O)(=O)NC(=O)Nc1nc(C)nc(OC)n1`, the outcome was inactive. On to `OCCOc1ccccc1`, for which the outcome was inactive. Still for that read-out and setting: the value for `CCCN(CCOc1c(Cl)cc(Cl)cc1Cl)C(=O)n1ccnc1` was “inactive”.
